Reference: PubChem BioAssay AID1159580 (chemical genetic matrix, 2015)
“And” between values parts separate entries of the source, which are not always exact repeats. Identical values can stand only once. The campaign covered roughly 5,500 compounds. About 2,000 (36%) were called active. About 18% were inconclusive and are not listed. Cut-off read from the data, not from the text of the source: active = normalized growth mostly below about 0.91 (no sharp cut-off); inconclusive = no clear call, values can overlap the other calls; inactive = mostly above about 0.92. The list shows a part of the results.

Assay: chemical genetic growth profiling, strain panel (AID 1159580);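 note: tested at 20 µM; growth read once vehicle control cultures reached saturation at 30 °C; 1 = growth at the plate median or of vehicle wells; lower values mean less growth of the strain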
Conditions: growth OD

Measured: normalized growth

COc1ccc(C(=O)N2CCCC2=O)cc1
inactive: S. cerevisiae deletion strains, locus YJR075W, strain HOC1, active compounds read low 0.99 | S. cerevisiae deletion strains, locus YKL009W, strain mrt4, active compounds read low 0.97 | S. cerevisiae deletion strains, locus YKL068W, active compounds read low 0.976 | S. cerevisiae deletion strains, locus YKL085W, strain MDH1 (second series), active compounds read low 0.984 | S. cerevisiae deletion strains, locus YKL085W, strain MDH1, active compounds read low 0.984 | S. cerevisiae deletion strains, locus YKL160W, strain elf1, active compounds read low 0.952 | S. cerevisiae deletion strains, locus YKL190W, strain CNB1, active compounds read low 0.993 | S. cerevisiae deletion strains, locus YKR001C, strain vps1, active compounds read low 0.968 | S. cerevisiae deletion strains, locus YKR026C, strain gcn3, active compounds read low 0.976 | S. cerevisiae deletion strains, locus YKR091W, strain srl3, active compounds read low 0.969 | S. cerevisiae deletion strains, locus YLL001W, strain dnm1, active compounds read low 0.963 | S. cerevisiae deletion strains, locus YLL026W, active compounds read low 0.98 | S. cerevisiae deletion strains, locus YLL041C, strain sdh2, active compounds read low 0.986 | S. cerevisiae deletion strains, locus YLR027C, strain aat2, active compounds read low 0.963 | S. cerevisiae deletion strains, locus YLR039C, strain RIC1, active compounds read low 0.947 | S. cerevisiae deletion strains, locus YLR058C, strain SHM2, active compounds read low 0.978 | S. cerevisiae deletion strains, locus YLR102C, strain apc9, active compounds read low 0.979 | S. cerevisiae deletion strains, locus YLR221C, strain rsa3, active compounds read low 0.945 | S. cerevisiae deletion strains, locus YLR258W, strain gsy2, active compounds read low 0.98 | S. cerevisiae deletion strains, locus YLR262C, strain YPT6 (second series), active compounds read low 0.967 | S. cerevisiae deletion strains, locus YLR262C, strain YPT6, active compounds read low 0.902 | S. cerevisiae deletion strains, locus YLR268W, strain sec22, active compounds read low 0.971 | S. cerevisiae deletion strains, locus YLR320W, strain mms22, active compounds read low 0.933 | S. cerevisiae deletion strains, locus YLR330W, strain CHS5, active compounds read low 0.986 | S. cerevisiae deletion strains, locus YLR342W, strain FKS1 (second series), active compounds read low 0.995 | S. cerevisiae deletion strains, locus YLR342W, strain FKS1, active compounds read low 0.99 | S. cerevisiae deletion strains, locus YLR357W, strain rsc2, active compounds read low 0.991 | S. cerevisiae deletion strains, locus YLR370C, strain arc18, active compounds read low 0.963 | S. cerevisiae deletion strains, locus YLR371W, strain rom2, active compounds read low 0.993 | S. cerevisiae deletion strains, locus YLR384C, strain iki3, active compounds read low 0.958 | S. cerevisiae deletion strains, locus YLR418C, strain cdc73, active compounds read low 0.967 | S. cerevisiae deletion strains, locus YML016C, strain PPZ1, active compounds read low 0.983 | S. cerevisiae deletion strains, locus YML032C, strain rad52, active compounds read low 1 | S. cerevisiae deletion strains, locus YML120C, strain ndi1, active compounds read low 0.94 | S. cerevisiae deletion strains, locus YML124C, strain tub3, active compounds read low 0.994 | S. cerevisiae deletion strains, locus YMR058W, strain fet3, active compounds read low 0.971 | S. cerevisiae deletion strains, locus YMR078C, strain ctf18, active compounds read low 0.974 | S. cerevisiae deletion strains, locus YMR125W, strain sto1, active compounds read low 0.973 | S. cerevisiae deletion strains, locus YMR129W, active compounds read low 0.986 | S. cerevisiae deletion strains, locus YMR205C, strain PFK2, active compounds read low 0.971 | S. cerevisiae deletion strains, locus YMR223W, strain ubp8, active compounds read low 0.995 | S. cerevisiae deletion strains, locus YMR231W, strain pep5, active compounds read low 0.978 | S. cerevisiae deletion strains, locus YMR263W, strain SAP30, active compounds read low 0.964 | S. cerevisiae deletion strains, locus YMR307W, strain GAS1, active compounds read low 0.99 | S. cerevisiae deletion strains, locus YNL067W, strain RPL9B, active compounds read low 0.974 | S. cerevisiae deletion strains, locus YNL071W, strain lat1, active compounds read low 0.982 | S. cerevisiae deletion strains, locus YNL128W, strain TEP1, active compounds read low 0.979 | S. cerevisiae deletion strains, locus YNL153C, strain GIM3, active compounds read low 0.965 and 1.01 | S. cerevisiae deletion strains, locus YNL175C, strain NOP13, active compounds read low 1 | S. cerevisiae deletion strains, locus YNL197C, strain WHI3, active compounds read low 1.01 | S. cerevisiae deletion strains, locus YNL209W, strain ssb2, active compounds read low 0.984 | S. cerevisiae deletion strains, locus YNL224C, strain SQS1, active compounds read low 1.02 | S. cerevisiae deletion strains, locus YNL233W, strain BNI4, active compounds read low 0.99 | S. cerevisiae deletion strains, locus YNL248C, strain rpa49, active compounds read low 0.976 | S. cerevisiae deletion strains, locus YNL250W, strain rad50, active compounds read low 0.964 | S. cerevisiae deletion strains, locus YNL271C, strain bni1, active compounds read low 0.986 | S. cerevisiae deletion strains, locus YNL298W, strain CLA4, active compounds read low 0.982 | S. cerevisiae deletion strains, locus YNL307C, strain MCK1, active compounds read low 0.989 | S. cerevisiae deletion strains, locus YNL322C, strain KRE1 (second series), active compounds read low 0.955 | S. cerevisiae deletion strains, locus YNL322C, strain KRE1, active compounds read low 0.986 and 1 | S. cerevisiae deletion strains, locus YNR049C, strain mso1, active compounds read low 0.954 | S. cerevisiae deletion strains, locus YNR052C, strain pop2, active compounds read low 0.974 | S. cerevisiae deletion strains, locus YOL006C, strain TOP1, active compounds read low 0.921 | S. cerevisiae deletion strains, locus YOL012C, strain htz1 0.923 | S. cerevisiae deletion strains, locus YOL147C, strain pex11, active compounds read low 0.99 | S. cerevisiae deletion strains, locus YOR001W, strain rrp6, active compounds read low 0.998 | S. cerevisiae deletion strains, locus YOR061W, strain CKA2, active compounds read low 0.949 | S. cerevisiae deletion strains, locus YOR069W, strain VPS5, active compounds read low 0.987 | S. cerevisiae deletion strains, locus YOR070C, strain gyp1, active compounds read low 0.991 | S. cerevisiae deletion strains, locus YOR080W, strain dia2, active compounds read low 0.976 | S. cerevisiae deletion strains, locus YOR083W, strain WHI5 (second series), active compounds read low 1.02 | S. cerevisiae deletion strains, locus YOR083W, strain WHI5, active compounds read low 0.946 | S. cerevisiae deletion strains, locus YOR106W, strain vam3, active compounds read low 0.93 | S. cerevisiae deletion strains, locus YOR136W, strain idh2, active compounds read low 0.99 | S. cerevisiae deletion strains, locus YOR144C, strain elg1, active compounds read low 0.999 | S. cerevisiae deletion strains, locus YOR184W, strain ser1, active compounds read low 0.993 | S. cerevisiae deletion strains, locus YOR265W, strain rbl2, active compounds read low 0.989 | S. cerevisiae deletion strains, locus YOR270C, strain vph1, active compounds read low 0.929 | S. cerevisiae deletion strains, locus YOR290C, strain snf2, active compounds read low 0.933 | S. cerevisiae deletion strains, locus YOR316C, strain cot1, active compounds read low 0.978 | S. cerevisiae deletion strains, locus YPL051W, strain arl3, active compounds read low 1.01 | S. cerevisiae deletion strains, locus YPL055C, strain LGE1, active compounds read low 0.988 | S. cerevisiae deletion strains, locus YPL078C, strain atp4, active compounds read low 0.963 | S. cerevisiae deletion strains, locus YPL106C, strain sse1, active compounds read low 0.925 | S. cerevisiae deletion strains, locus YPL240C, strain hsp82, active compounds read low 0.986 | S. cerevisiae deletion strains, locus YPL241C, strain CIN2, active compounds read low 1.03 and 1 | S. cerevisiae deletion strains, locus YPR119W, strain clb2, active compounds read low 0.991 | S. cerevisiae deletion strains, locus YPR141C, strain kar3, active compounds read low 0.962 | S. cerevisiae deletion strains, locus YPR163C, strain tif3, active compounds read low 1 | S. cerevisiae deletion strains, locus YPR167C, strain met16, active compounds read low 0.972 | S. cerevisiae deletion strains, strain wtn01, active compounds read low 0.984 | S. cerevisiae strains, strain wild type, active compounds read low 0.993
